The list is not random: actives were taken first. Their share in the collection is about 2.6%.
pPAFAH FP inh = inhibitors of human plasma PAF acetylhydrolase (pPAFAH). recombinant pPAFAH, FP-rhodamine probe fluorescence polarization. inhibition, % at 3.39 µM. 1.5% of 330,000 active. AID 463082;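 active = inhibition above the mean inhibition across the screen plus 3 SD, cut at about 25% in these data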;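 also: inhibitors block binding of the rhodamine activity-based probe so polarization drops; 0% = enzyme with DMSO and 100% = wells lacking pPAFAH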
PKA-R1A activ = activates the PKA-R1A holoenzyme complex. P00514+P68181. PKA-R1A dissociation, Cy5-IP20 fluorescence polarization; scaled: DMSO 0%, 113 µM cGMP 100%. 0.083% of 340,000 active. activation, % at 11.4 µM;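 active = percent activation above the mean of all tested compounds plus 3 SD, cut at about 19% in these data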;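 also: higher means more PKAc released from R1A so a rise in polarization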
PAFAH1B3 inh = inhibitors of human PAFAH1B3 | Q15102 | recombinant PAFAH1B3, FP-rhodamine probe, fluorescence polarization | inhibition, % at 3.39 µM | 0.28% of 340,000 active | AID 492972;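 active = inhibition above the screen-wide average of all tested compounds plus 3 SD, cut at about 25% in these data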;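 also: 0% = enzyme with DMSO only and 100% = wells lacking PAFAH1B3 protein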
Target sequence (Q15102 whole entry, looked up): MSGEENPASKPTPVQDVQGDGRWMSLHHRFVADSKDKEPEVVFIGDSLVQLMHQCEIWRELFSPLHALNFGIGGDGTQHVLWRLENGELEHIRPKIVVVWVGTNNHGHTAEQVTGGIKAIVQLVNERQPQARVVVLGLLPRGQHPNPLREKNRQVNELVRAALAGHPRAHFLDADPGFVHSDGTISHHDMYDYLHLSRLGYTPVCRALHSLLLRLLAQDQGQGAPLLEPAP
PAFAH2 inh = PAFAH2 (human) inhibition. Q99487. recombinant PAFAH2, FP-rhodamine activity probe, fluorescence polarization. inhibition, % at 3.39 µM. 0.99% of 340,000 active;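 active = inhibition above the mean over all tested compounds plus 3 SD, cut at about 30% in these data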;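 also: inhibitors block probe labeling of enzyme so polarization drops; 0% = enzyme with DMSO and 100% = wells lacking PAFAH2 protein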
PAFAH1B2 FP inh = blocks human PAF acetylhydrolase 1b catalytic subunit 2; P68402; recombinant PAFAH1B2, FP-rhodamine activity probe, fluorescence polarization; inhibition, % at 3.39 µM; 1.2% of 340,000 active; AID 492953;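 active = inhibition above the mean of all tested compounds plus 3 SD, cut at about 24% in these data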;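 also: 0% = enzyme with DMSO and 100% = wells lacking PAFAH1B2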
Target sequence (P68402 whole entry, looked up): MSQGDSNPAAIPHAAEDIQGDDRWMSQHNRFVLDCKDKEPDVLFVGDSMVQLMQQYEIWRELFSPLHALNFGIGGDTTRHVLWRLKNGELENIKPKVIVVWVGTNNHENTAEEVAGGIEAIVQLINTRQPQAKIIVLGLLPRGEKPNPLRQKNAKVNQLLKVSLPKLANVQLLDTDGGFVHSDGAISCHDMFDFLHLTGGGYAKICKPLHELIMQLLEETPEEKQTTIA
PKA-R2B act = activates the human PKA-R2B holoenzyme complex; P22694+P31323; PKA-R2B holoenzyme dissociation, Cy5-IP20 fluorescence polarization; R2B truncated from residue 108, S112A mutant; 0% DMSO only, 100% 113 µM cGMP; activation, % at 11.4 µM; 0.079% of 340,000 active; AID 504700;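 active = activation above a cutoff set at the mean over all compounds plus 3 SD, cut at about 18% in these data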;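 also: higher means more holoenzyme dissociation and a rise in polarization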
PAFAH2 confirm = confirmation of human PAFAH2 inhibitors; shares compounds with PAFAH2 inh; inhibition, % at 3.39 µM; 65% of 2,300 active; recombinant PAFAH2, FP-rhodamine activity probe, fluorescence polarization;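 active = mean inhibition over three repeats above a set limit taken from the earlier primary screen, cut at about 30% in these data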;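 also: inhibitor blocks binding of rhodamine activity probe so polarization falls; 0% = enzyme with DMSO and 100% = wells lacking PAFAH2 protein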
* hit, by the source's call; · = no result shown.

SMILES	pPAFAH FP inh	PKA-R1A activ	PAFAH1B3 inh	PAFAH2 inh	PAFAH1B2 FP inh	PKA-R2B act	PAFAH2 confirm
Cc1ccc(S(=O)(=O)Nc2cccc(C(=O)NCC(C)(C)N3CCOCC3)c2)cc1F	5.5	-7.3	7.8	1.1	2.6	-4.6	·
COCCN(C(=O)COC(=O)/C=C/c1ccc2c(c1)OCO2)c1c(N)n(Cc2ccccc2)c(=O)[nH]c1=O	-0.5	-5.3	2.6	-6.6	0.9	-0.6	·
COc1cccc(C(=O)OCCNC(=O)c2cccnc2)c1	-3.9	-5.2	8.1	-2.3	1.5	-7.1	·
O=C(COC(=O)c1ccc2c(c1)OCO2)NCc1ccc(Cl)cc1	2.9	-3.6	4.5	43.6*	9.6	-7.4	40.1*
COc1ccc(-c2nnc(-c3ccccc3)o2)cc1OC	3.2	-0.1	8.4	9.8	6.1	0.7	·
O=C(COC(=O)c1cc(Br)ccc1Cl)NC1CCCC1	15.6	1.5	-0.8	34.1*	0.3	13.0	30.3*
Cc1ccc(CNC(=O)COC(=O)CN2C(=O)C3CC=CCC3C2=O)cc1 (configuration not stated)	0.9	8.3	11.9	37.0*	5.3	-4.5	19.8
CCOC(=O)C1CCN(C(=O)CSc2nc(N)cc(=O)[nH]2)CC1	-3.9	0.7	4.6	16.7	0.7	-4.3	·
Cc1ccc(S(=O)(=O)c2ccsc2NC(=O)c2ccccc2)cc1	·	7.4	3.2	-3.5	1.2	-4.1	·
Cc1ccc(C)n1-c1sccc1C(=O)O	·	5.9	9.1	45.5*	1.7	0.5	25.2
CC1CCCC(NC(=O)COC(=O)c2n[nH]c3ccccc23)C1C (configuration not stated)	-11.1	0.1	5.2	78.6*	5.0	0.8	72.4*
O=C(COC(=O)/C=C/c1ccc(OC(F)F)cc1)NC1CCCCCCC1	-0.1	-6.5	2.9	66.1*	1.6	-11.9	71.4*
CC(C)=CC(=O)OCC(=O)Nc1cc([N+](=O)[O-])ccc1F	-7.6	-13.0	-0.5	62.0*	-8.3	-11.9	68.1*
O=C(NCCc1ccco1)C(=O)NCC1OCCCN1S(=O)(=O)c1cc(F)ccc1F (configuration not stated)	3.7	-6.7	-3.1	0.9	3.1	-3.3	·
O=C1CCC/C=C/C[C@H](CC(=O)N(CCO)Cc2ccccc2)C(=O)N[C@@H](Cc2ccccc2)CO1	1.9	4.3	-7.4	45.4*	5.0	7.6	29.4
O=C(NC(Nc1nc2ccc([N+](=O)[O-])cc2s1)(C(F)(F)F)C(F)(F)F)c1cccnc1	7.4	0.9	10.4	-3.3	5.4	-8.8	·
O=C(N/N=C/c1cccc(Cl)c1)C(c1ccncc1)N1CCOCC1 (configuration not stated)	7.0	8.8	1.9	50.5*	2.8	5.2	40.7*
COC(=O)c1cc(NS(=O)(=O)c2cccs2)cc(NS(=O)(=O)c2cccs2)c1	·	4.8	7.0	32.2*	3.5	4.7	13.0
Cc1ccc(C(=O)OCC(=O)NCCc2ccccc2)cc1C	13.3	-2.4	0.7	57.4*	4.5	-9.3	32.9*
Cc1nnc(SCC2=C(C(=O)O)N3C(=O)C(NC(=O)Cc4ccccc4)C3SC2)s1 (configuration not stated)	17.3	-0.5	2.7	79.4*	2.1	4.9	65.4*
COc1ccccc1NS(=O)(=O)c1cccc(C(=O)OCC(=O)NC2CC2)c1	23.6	-14.6	3.4	14.4	-1.8	-7.0	·
O=C(NC(=S)NNC(=O)c1ccc(Cl)cc1Cl)c1cccnc1	5.2	1.0	7.4	0.4	-0.5	1.5	·
COc1cccc(C(=O)OCC(=O)c2ccc(Br)s2)c1OC	18.8	2.1	3.7	62.2*	-1.6	-4.6	51.7*
Cc1cc(C)c2nc(NC(=O)c3ccc(OCC4CCCO4)cc3)sc2c1 (configuration not stated)	1.1	2.1	3.9	4.8	-5.9	4.0	·
CCC(=O)NC(c1ccc(C)cc1)c1cc(Cl)c2cccnc2c1O (configuration not stated)	19.9	1.1	16.1	4.7	3.1	-6.8	·
Cc1ccc(C(=O)NCC(=O)OCC(=O)NC2CCCC(C)C2C)s1 (configuration not stated)	2.2	2.6	-6.0	47.9*	4.2	1.7	31.4*
COc1ccc(S(=O)(=O)Nc2ccc(N3CCOCC3)cc2)cc1	7.4	-2.4	4.2	6.7	-1.9	4.8	·
Cc1ccccc1NC(=S)N/N=C/c1ccc(O)cc1O	5.5	-16.1	6.2	32.8*	11.5	-8.5	14.7

Screening results (PubChem BioAssay)
